tim10-1 inh: growth inhibitors of tim10-1 mutant yeast, primary screen, luminescence, uHTS. inhibition, % at 20 µM. S. cerevisiae tim10-1 ts strain growth, BacTiter-Glo, 24 h. hit rate 2.2% among 330,000. AID 463190, 2010;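 active = inhibition of at least 40%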;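 also: mutant grown at 25 °C; 0% = DMSO wells with yeast and 100% = wells holding no yeast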
SKKanGAS inh: S. pyogenes SKKanGAS growth inhibitors in kanamycin, primary screen, streptokinase expression inhibitor project, SKKanGAS strain, BacTiter-Glo luminescence | 6 h | inhibition, % at 7.5 µM | hit rate 1.3% among 300,000;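 active = mean replicate score, as percent of positive control median, at least 50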;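 also: strain carries kanamycin resistance gene driven by streptokinase promoter and grows in 40 µg/ml kanamycin; loss of luminescence reflects streptokinase promoter inhibition or plain growth inhibition; 0% = median of DMSO wells and 100% = positive control at its reference dose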
EBI2 antag: EBI2 receptor antagonists, beta-arrestin recruitment, primary screen, cell-based, luminescence, 7a,25-OHC stimulation, uHTS; G-protein coupled receptor 183 (Homo sapiens), P32249; 7a,25-OHC stimulated; inhibition, % at 5 µM; hit rate 0.81% among 360,000; in the data active = inhibition above about 38%;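 also: enzyme fragment complementation signal reports receptor beta-arrestin coupling in cells; 0% = agonist plus DMSO wells and 100% = wells without agonist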
Target sequence (P32249 whole entry, looked up, the tested form may be a part): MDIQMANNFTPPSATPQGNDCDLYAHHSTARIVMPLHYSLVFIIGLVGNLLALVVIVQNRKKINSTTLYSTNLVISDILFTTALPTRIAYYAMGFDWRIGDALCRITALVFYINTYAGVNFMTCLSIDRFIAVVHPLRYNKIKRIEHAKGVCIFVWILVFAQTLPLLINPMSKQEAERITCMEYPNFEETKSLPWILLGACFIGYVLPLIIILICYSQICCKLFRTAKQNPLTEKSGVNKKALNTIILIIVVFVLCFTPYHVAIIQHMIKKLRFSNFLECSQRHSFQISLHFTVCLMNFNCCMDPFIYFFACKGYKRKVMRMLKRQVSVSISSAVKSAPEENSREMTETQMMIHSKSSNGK
TIM10 inh: growth inhibitors of isogenic TIM10 control yeast, primary screen, counter-screen for tim10-1 yeast inhibitor project, luminescence, uHTS; S. cerevisiae TIM10 strain growth, BacTiter-Glo luminescence, 24 h; inhibition, % at 10 µM; hit rate 1.4% among 330,000; AID 463195, 2010;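 active = inhibition of 40% or more at the single tested concentration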;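 also: wild-type TIM10 isogenic control strain grown at permissive 25 °C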
tim23-1 inh: growth inhibitors of tim23-1 mutant yeast, primary screen, luminescence, uHTS | S. cerevisiae tim23-1 growth, BacTiter-Glo luminescence, 24 h | hit rate 1.3% among 330,000 | inhibition, % at 20 µM;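 active = growth inhibition of the mutant yeast at or above 50%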;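 also: temperature-sensitive mutant grown at 25 °C; plate controls were DMSO-treated mutant yeast for no effect and medium wells lacking yeast for full effect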
PfHsp90 set2: growth inhibition of PfHsp90-expressing yeast, primary screen, antimalarial PfHsp90 inhibitor project, S. cerevisiae, BacTiter-Glo luminescence, single point, set 2; hit rate 0.32% among 310,000; inhibition, % at 9.4 µM; BacTiter-Glo ATP, 48 h; yeast lacking PDR1 and PDR3 efflux regulators;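 active = every replicate shows inhibition above about 80%, whatever the replicate mean, limit read from the data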;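 also: 0% = DMSO neutral controls and 100% = 20 µM radicicol positive controls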
EBI2 antag conf: EBI2 antagonist hit retest, beta-arrestin, confirmation, cell-based, single concentration, luminescence, 7a,25-OHC stimulation; inhibition, % at 5 µM; shares compounds with EBI2 antag; hit rate 29% among 2,400; 7a,25-OHC antagonism;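 active = inhibition of at least 50%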
EBI2 ag: EBI2 agonist activity of antagonist hits, confirmation, counter-screen for EBI2 antagonist project, cell-based, single concentration, agonist mode, luminescence; shares compounds with EBI2 antag; AID 652000, 2013; EBI2-expressing cells, 60 min; 0% vehicle, 100% 7α,25-dihydroxycholesterol control; 2,400 tested, under 10 active; activation, % at 5 µM;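 active = activation of at least 50%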
bGal cs: E. coli beta-galactosidase enzyme inhibition, confirmation, counter-screen for EBI2 antagonist project, biochemical, luminescence, single concentration; shares compounds with EBI2 antag; purified beta-galactosidase, luminescent Galacton Star, 15 min; inhibition, % at 5 µM; hit rate 1% among 2,400; AID 652176, 2013;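 active = replicate-average signal at least 3 plate SD below neutral wells, shown as high inhibition, flagging enzyme-inhibiting false positives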;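 also: 0% = DMSO wells with enzyme and 100% = wells lacking enzyme; higher means stronger loss of beta-gal luminescence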
The depositor's hits bear a star; nt = not tested or not shown. Only some compounds are listed: those with a hit (about 4.7% of all), similar ones and a draw of the others.

SMILES	tim10-1 inh	SKKanGAS inh	EBI2 antag	TIM10 inh	tim23-1 inh	PfHsp90 set2	EBI2 antag conf	EBI2 ag	bGal cs
Cc1ccc(Nc2ccc(NCc3ccccc3)nn2)cc1C	-22	-4	65*	-17	13	-59	45	1	5
Cc1ccc(S(=O)(=O)N2CCC(C(=O)OCCOc3ccccc3)CC2)cc1C	20	-2	45*	0	20	-16	40	-1	-20
CC(C)C(C(=O)Nc1ccc2c(c1)OCCOCCOCCOCCO2)N1C(=O)c2ccccc2C1=O (stereo not drawn)	23	5	-5	-4	9	-7	nt	nt	nt
COc1ccc(-c2cc(-c3ccc(Br)cc3)nc3ncnn23)cc1OC	20	17	60*	35	20	-16	17	1	8
CC(C)C(NS(=O)(=O)c1cccc(C(F)(F)F)c1)C(=O)O (stereo not drawn)	17	-10	-14	1	-1	-15	nt	nt	nt
COc1ccc(-n2cc(-c3ccccc3)[nH]c2=S)cc1	24	-14	74*	19	31	-2	48	-1	-14
COc1ccc(CNC(=O)C2CCN(S(=O)(=O)c3cccc(C(F)(F)F)c3)CC2)cc1	-8	nt	54*	-19	-6	-3	38	0	-16
C=C(C)COc1ccc(-c2nc(N)nc(C)c2-c2ccc(OC)cc2)c(O)c1	11	-19	44*	14	7	-16	22	-1	-14
Cc1ccc(C)c(S(=O)(=O)N2CCN(C(=O)CNC(=O)c3ccc4ccccc4c3)CC2)c1	23	4	63*	11	35	7	50	1	3
C=Cc1ccc(C2=CC(=O)C[C@H](c3ccc(OC)cc3)C2)cc1	11	nt	77*	-8	31	-41	54*	0	12
CC1(C)CC(=O)C=C(c2cccc(Br)c2)C1	9	nt	16	2	38	-8	nt	nt	nt
CN(CCOc1ccccc1)C(=O)C1CCC(=O)N(CCc2ccc(Cl)cc2)C1 (stereo not drawn)	16	-5	54*	-13	17	-1	39	1	-2
O=C(O)c1cccc(Nc2nc(-c3ccccc3)nc3ccccc23)c1	15	14	-2	5	-2	-15	nt	nt	nt
CCCC(=O)Nc1nc(C)c(-c2csc(Nc3ccc(Cl)cc3)n2)s1	39	25	31	27	48	-5	nt	nt	nt
O=C(CCn1cnc2ccccc21)N/N=C/C=C/c1ccccc1	19	0	46*	20	16	7	52*	1	5
CCOC(=O)C1CCN(C(=O)/C=C/c2ccccc2)CC1	10	-7	65*	2	2	-5	51*	-2	-9
COc1ccc(CNC(=O)c2cc(=O)c3cc(C)cc(C)c3o2)cc1	-11	6	15	3	11	2	nt	nt	nt
COc1ccc2cc(C(=O)N3CCN(c4cccc(C)c4C)CC3)[nH]c2c1	29	13	85*	7	22	6	57*	-1	-15
COc1cc(NC(=O)COc2cc3oc(=O)cc(C)c3cc2Cl)cc(OC)c1OC	24	-2	-15	0	8	-1	nt	nt	nt
COc1ccc(OCCNC(=O)c2cccc(Oc3ccc(C(F)(F)F)cc3[N+](=O)[O-])c2)cc1	23	6	43*	6	0	-28	17	-2	-14
O=C(Cn1cnc2ccccc21)N/N=C/C(Br)=C/c1ccccc1	-22	1	6	-13	-35	-41	nt	nt	nt
C=CCNc1nc(NCCOc2ccccc2Cl)c2sc(-c3ccccc3)cc2n1	nt	nt	42*	nt	nt	nt	31	-2	-7
COc1ccc(Oc2ccccc2C=O)cc1	0	-12	-16	2	14	-2	nt	nt	nt
CN(/C=C/C(=O)C(F)(F)F)Cc1ccccc1	1	-6	39*	1	15	5	6	0	11
COc1ccccc1Cc1c(-c2ccc(C#N)cc2)nc2c3ccccc3ccn12	nt	nt	43*	nt	nt	nt	19	-1	7
SMILES	tim10-1 inh	SKKanGAS inh	EBI2 antag	TIM10 inh	tim23-1 inh	PfHsp90 set2	EBI2 antag conf	EBI2 ag	bGal cs
O=C(COc1ccc(F)cc1)N(Cc1ccc(Cl)cc1)C1CCS(=O)(=O)C1 (stereo not drawn)	29	6	4	0	16	7	nt	nt	nt
CC1(C(=O)Nc2cccc(C#N)c2)CCN1C(=O)c1ccccc1CCc1ccccc1 (stereo not drawn)	nt	nt	20	nt	nt	nt	nt	nt	nt
CCN(C[C@H]1N[C@@](C)(C(=O)OC)[C@H]2C(=O)N(Cc3ccccc3)C(=O)[C@@H]12)S(=O)(=O)c1ccc(F)cc1	7	nt	-4	6	-4	-4	nt	nt	nt
Cc1ccc(C)c(S(=O)(=O)N2CCN(C(=O)CCC(=O)c3cc(C)sc3C)CC2)c1	30	-2	78*	22	37	nt	51*	4	3
CC1(c2nnc(-c3ccc(Cl)cc3)o2)CC(c2c(Cl)cccc2Cl)=NO1 (stereo not drawn)	16	1	52*	-1	12	-3	60*	0	-18
COc1cc(/C=c2\sc3n(c2=O)C(c2ccccc2)C(c2ccccc2)=NN=3)ccc1O (stereo not drawn)	22	nt	49*	24	33	-58	43	-1	10
COc1ccc(N(CC(=O)NCCSc2ccccn2)S(=O)(=O)c2ccccc2)c(OC)c1	11	-2	-4	-1	23	8	nt	nt	nt
Cc1cc2c(cc1C)C(c1ccccc1F)CC(=O)N2 (stereo not drawn)	23	5	-7	17	10	23	nt	nt	nt
Cc1cccc(CN2CCC(Oc3ccc(C(=O)N4CCCC4)cc3)CC2)n1	-9	-1	-9	-6	2	8	nt	nt	nt
N#Cc1ccc(C(=O)N2CCN(S(=O)(=O)c3ccc(Br)s3)CC2)cc1	31	5	66*	5	13	18	32	1	8
COc1ccc(C)c(-n2c(=O)n(Cc3ccccc3)c(=O)c3[nH]cnc32)c1	-8	-3	37	7	4	nt	nt	nt	nt
Cc1ccc(NC(NC(=O)Cc2ccccc2)C(Cl)(Cl)Cl)cc1 (stereo not drawn)	nt	nt	44*	nt	nt	-14	6	1	5
